What all share (experiment): yeast three-hybrid, YBZ-1, SC-Leu-His + 0.5 mM 3-AT, 4 days
What all share (conditions): tags: N-Gal4 AD-HA kept; label: inside an RPR1-promoter hybrid RNA with tandem MS2 sites; ssRNA

One test has as its target PUM1 PUF domain R8-KFC (Homo sapiens, UniProt Q14671 828-1176, N1122K;Y1123F;Q1126C). The procedure, abridged:
(§1)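 Pumilio-1 PUF domain libraries, randomized at the three base-contacting residues of each repeat, were co-expressed with matching RNA elements from a centromeric plasmid in strain YBZ-1, which carries a LexA–MS2 coat fusion and a HIS3 reporter. Transformants grew for four days on SC-Leu (input) or on SC-Leu-His + 0.5 mM 3-AT (selection), and the repeat regions were PCR-amplified and Illumina-sequenced. The interaction score is the log change in variant frequency from input to selection. That logarithm is base 2, with a pseudocount of 1 where a variant was absent.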

In the next test the target is PUM1 PUF domain R4-NNL (Homo sapiens, UniProt Q14671 828-1176, H972N;Q975L). The procedure, abridged:
as §1

For a further test, the target named is T1, PUM1 PUF domain R6-CWC (Homo sapiens, UniProt Q14671 828-1176, N1043C;Y1044W;Q1047C).
T1 sequence: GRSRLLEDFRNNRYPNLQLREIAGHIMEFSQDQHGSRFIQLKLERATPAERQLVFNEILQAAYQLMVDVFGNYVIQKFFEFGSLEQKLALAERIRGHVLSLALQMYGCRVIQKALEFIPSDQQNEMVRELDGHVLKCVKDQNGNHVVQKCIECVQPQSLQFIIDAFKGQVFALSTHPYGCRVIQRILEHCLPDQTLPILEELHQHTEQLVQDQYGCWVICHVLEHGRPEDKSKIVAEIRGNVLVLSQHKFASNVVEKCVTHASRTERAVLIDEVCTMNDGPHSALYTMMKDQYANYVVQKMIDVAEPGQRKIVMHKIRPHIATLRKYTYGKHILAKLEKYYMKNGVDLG
The procedure, abridged:
as §1

For another test, the target named is PUM1 PUF domain R8-CFR (Homo sapiens, UniProt Q14671 828-1176, N1122C;Y1123F;Q1126R). Put shortly:
as §1

Consider “GGCUAGAACUAGUGGAUCCCCCGGCGCCCGGCGGCUCGAGCCCGGGUAAGUGUAAAUAGUCUGCAUGCCGCCGGGCGCCAUGCCUGCAGGUCGACUCUAGAAAACAUG”, for which the binding signal with PUM1 PUF domain R8-KFC is 2.49 log2 enrichment (interaction score); with PUM1 PUF domain R4-NNL, 3.79 log2 enrichment (interaction score); with PUM1 PUF domain R6-CWC it was 3 log2 enrichment (interaction score); in the test with PUM1 PUF domain R8-CFR, 4.47 log2 enrichment (interaction score).
For “GGCUAGAACUAGUGGAUCCCCCGGCGCCCGGCGGCUCGAGCCCGGGUAAGGGUAAAUAGUCUGCAUGCCGCCGGGCGCCAUGCCUGCAGGUCGACUCUAGAAAACAUG”, in the test with PUM1 PUF domain R8-KFC, the binding signal is 2.66 log2 enrichment (interaction score).
Turning to “GGCUAGAACUAGUGGAUCCCCCGGCGCCCGGCGGCUCGAGCCCGGGUAAGUGUAUAUAGUCUGCAUGCCGCCGGGCGCCAUGCCUGCAGGUCGACUCUAGAAAACAUG”, the binding signal with PUM1 PUF domain R4-NNL is 3 log2 enrichment (interaction score).

Values taken from publication PMC8384837, “Expanding the binding specificity for RNA recognition by a PUF domain”.
